Rows were chosen to be rich in hits. Some 2.1% of all compounds tested hit in one or more screens of this group.
aSyn yeast inh: rescues yeast growth from alpha-synuclein toxicity; Yeast expressing alpha-synuclein, growth rescue, BacTiter-Glo, 24 h; Potency, µM (series often up to 46.1 µM), for the others: at the highest dose growth rescue (activation), usual class: activators; actives 0.14% (n = 370,000); AID 652106; further: % of control where 0% means no effect; nearly all actives have a fitted effect of over 65% in size
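Screening used galactose-induced yeast with toxic alpha-synuclein levels, exposed to compound for 24 hr at 30 deg C. Cell growth, read with BacTiter-Glo luminescence, gave the measured signal.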
FUS yeast rescue: rescues growth of FUS-expressing yeast. S. cerevisiae FUS-expressing, growth rescue, OD600, 24 h. Potency, µM (titrated, usually from 76.6 µM), usual class: activators. actives 0.24% (n = 390,000);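 further: plate controls were DMSO vehicle for no effect and reference control for full effect; nearly all actives have a fitted effect of over 55% in size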
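Restored growth of FUS-toxic S. cerevisiae, read as 600 nm absorbance after 24 h at 30C in galactose medium (starting OD 0.005). Controls CP55940 and DMSO.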
TDP43 rescue: inhibitors of TDP-43 toxicity in yeast. TDP-43 expressing yeast growth rescue, BacTiter-Glo, 24 h. Potency, µM (titrated, usually from 46.1 µM), inactives show top-dose growth rescue (activation), hits mostly activators. actives 1.8% (n = 410,000). AID 652104; further: % of control where 0% means no effect; nearly all actives have a fitted effect of over 50% in size
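Luminescence from BacTiter-Glo reports growth of TDP-43-expressing yeast after 24 hr at 30 deg C with compound. Cells were raffinose-pregrown to mid-log, then seeded in galactose medium at OD600=0.02.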
Abeta rescue: A-beta toxicity reversal in yeast; yeast expressing A-beta42, growth rescue, OD600, 48 h; response scale: 0% DMSO, 100% iron-clioquinol control; Potency, µM (top dose mostly 46.1 µM), actives largely listed as activators; actives 0.063% (n = 410,000); further: nearly all actives have a fitted effect of over 55% in size
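Growth rescue measured by 600 nm absorbance after 48 h yeast culture at 30 C with compound. Values normalized between DMSO and an equimolar ferric chloride plus clioquinol control.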
An asterisk follows results filed as active; [ ] = remark or other dose. The call rests on the fitted dose curve; in most records, active means well fitted curve in the direction sought with a large enough effect; inconclusive means small, poorly fitted or top-dose-only effect, or another doubt; inactive means no such curve, though single readings can be large; an effect the other way counts as inactive or inconclusive. Potency means the concentration at half of the fitted maximal effect.

Results for COc1ccc2c(c1)OC[C@H]1[C@H]2N2C(=O)CN(CCc3c[nH]c4ccccc34)C(=O)[C@@]2(C)[C@H]1c1ccccc1 ?
aSyn yeast inh: -1%; FUS yeast rescue: 22µM*; TDP43 rescue: -7%; Abeta rescue: inactive

How did CN(c1ccccc1C(=O)Nc1cccc([N+](=O)[O-])c1)S(=O)(=O)c1ccccc1 do in these assays?
aSyn yeast inh: 2%; FUS yeast rescue: inactive; TDP43 rescue: 22µM*; Abeta rescue: inactive

What do the screens show for `COc1cc(/C(C#N)=C/c2cccc3ccccc23)c([N+](=O)[O-])cc1OC`?
aSyn yeast inh: 5%; FUS yeast rescue: inactive; TDP43 rescue: -2%; Abeta rescue: inactive

What do the screens show for `C#CCOCCOCCOCCNc1nc(N2CCN(C(=O)CCCCCCCCCCNC(=O)Cn3cc(C[C@@H](C)O)nn3)CC2)nc(N2CCN(C(=O)CCCCCCCCCCNC(=O)[C@H](CCCN=C(N)N)n3cc(C[C@@H](C)CC)nn3)CC2)n1`?
aSyn yeast inh: -58%; FUS yeast rescue: 11µM*; TDP43 rescue: -10%; Abeta rescue: inactive

What do the screens show for `O=c1[nH]c2cc3c(cc2cc1C(c1nnnn1Cc1ccccc1)N1CCN2CCCC2C1)OCCO3` (stereo unspecified)?
aSyn yeast inh: 3%; FUS yeast rescue: 18µM*; TDP43 rescue: -21%; Abeta rescue: inactive

Results for CC(Oc1cccc(Cl)c1)C(=O)Nc1nc(-c2ccccn2)cs1 (stereo unspecified) ?
aSyn yeast inh: 4.5µM*; FUS yeast rescue: inactive; TDP43 rescue: -39%; Abeta rescue: inconclusive

What do the screens show for `CCC1CCc2sc(C(=O)N(C)CC(=O)Nc3cccc(OC)c3)cc2C1` (stereo unspecified)?
aSyn yeast inh: 0%; TDP43 rescue: 8%; Abeta rescue: inactive

How did C[C@@H]1CCN(C2CC2)S(=O)(=O)c2ccc(N3CC[C@H](O)C3)cc2O1 do in these assays?
FUS yeast rescue: inactive

How did CC(=O)c1cc(-c2cnn(Cc3ccccc3)c2)c(=O)n2c1CCC2 do in these assays?
FUS yeast rescue: inactive

How did CCCCN(C)C(=O)c1cc2cc3ccc(OC)cc3nc2o1 do in these assays?
aSyn yeast inh: 2%; FUS yeast rescue: inactive; TDP43 rescue: 16µM*; Abeta rescue: inactive

What do the screens show for `O=C(Nc1ccccc1Oc1ccccc1)c1cccc([N+](=O)[O-])c1`?
aSyn yeast inh: inconclusive; FUS yeast rescue: inactive; TDP43 rescue: 14µM*; Abeta rescue: inactive

Results for Cc1cc(CNC(=O)COc2cc(F)ccc2[N+](=O)[O-])c2ccccc2n1 ?
aSyn yeast inh: -7%; FUS yeast rescue: inactive; Abeta rescue: inactive

What do the screens show for `Cc1ccc2nc(NC(=O)c3ccccn3)sc2c1`?
aSyn yeast inh: 7.1µM*; FUS yeast rescue: inactive; TDP43 rescue: 10µM*; Abeta rescue: inactive

How did O=C(COc1ccc2ccccc2c1Br)N1CCCC1 do in these assays?
aSyn yeast inh: 5%; FUS yeast rescue: inactive; TDP43 rescue: 11µM*; Abeta rescue: inactive

Results for Nn1c(SCC(=O)Nc2ccc(OCc3ccccc3)cc2)nnc1-c1cc(-c2ccccc2)n[nH]1 ?
FUS yeast rescue: inactive

What do the screens show for `COc1ccc2nc3c(cc2c1)c(NC(=O)c1cccs1)nn3CC(C)C`?
aSyn yeast inh: 2%; FUS yeast rescue: inconclusive; TDP43 rescue: 25µM*; Abeta rescue: inactive

Results for COc1ccc(-n2c(SCC(=O)Nc3ccc(S(=O)(=O)Nc4nccs4)cc3)nnc2-c2ccccc2)cc1 ?
FUS yeast rescue: 10µM*

What do the screens show for `Cc1ccc(Nc2nc(CSc3nnc(-c4ccccc4)n3C)cs2)cc1`?
aSyn yeast inh: 10%; FUS yeast rescue: inactive; TDP43 rescue: 18µM*; Abeta rescue: inactive

How did Cc1nc(NC(=O)CCc2ccccc2)sc1C do in these assays?
aSyn yeast inh: 2%; FUS yeast rescue: inactive; TDP43 rescue: 13µM*; Abeta rescue: inactive

What do the screens show for `CCCCCCC(=O)N1C/C=C\C(c2ccc(OC)cc2)N(Cc2ccc(F)cc2)C(=O)C1` (stereo unspecified)?
aSyn yeast inh: 8%; FUS yeast rescue: inconclusive; TDP43 rescue: 28µM*; Abeta rescue: inactive

How did Cc1ccc(NC(=O)Cn2c(=O)ccc3cc(S(=O)(=O)N4CCCC4)ccc32)cc1N(C)C do in these assays?
FUS yeast rescue: inactive; TDP43 rescue: -7%; Abeta rescue: inactive

Results for COc1ccc(F)cc1-c1cc(NC(C)=O)c2ncc(-c3cccc(C(F)(F)F)c3)n2c1 ?
aSyn yeast inh: inconclusive; FUS yeast rescue: inconclusive; TDP43 rescue: 22µM*; Abeta rescue: inconclusive

What do the screens show for `COc1ccc([C@H]2CC(=O)C=C(c3cccc(Cl)c3)C2)cc1OC`?
aSyn yeast inh: 10%; FUS yeast rescue: inactive; TDP43 rescue: 22µM*; Abeta rescue: inactive

How did Cc1ccc(C(=O)OCC(=O)NC2CCCC(C)C2C)s1 (stereo unspecified) do in these assays?
aSyn yeast inh: 28%; FUS yeast rescue: inactive; TDP43 rescue: inconclusive; Abeta rescue: inactive

Results for CCCCS(=O)c1c(O)c2ccccc2[nH]c1=O (stereo unspecified) ?
aSyn yeast inh: 17%; FUS yeast rescue: inactive; TDP43 rescue: 11µM*; Abeta rescue: inactive

What do the screens show for `CC(C)(C)CCN1CCC[C@H](NC(=O)COc2ccc(F)c(Cl)c2)C1`?
FUS yeast rescue: inactive

How did Clc1ccc(-c2csc(N/N=C/c3ccco3)n2)cc1 do in these assays?
aSyn yeast inh: -28%; FUS yeast rescue: inactive; TDP43 rescue: 6.3µM*; Abeta rescue: inactive

Results for Cc1ccc(N(Cc2ccccc2)C(=O)c2cccc(S(=O)(=O)N3CC(C)OC(C)C3)c2)cc1 (stereo unspecified) ?
aSyn yeast inh: -20%; FUS yeast rescue: 28µM*; TDP43 rescue: -31%; Abeta rescue: inactive

What do the screens show for `Cc1cccc(Nc2c3c(nc4nncn24)CCC3)c1`?
FUS yeast rescue: inactive; TDP43 rescue: 18µM*; Abeta rescue: inactive

What do the screens show for `Fc1ccc(NCc2nnc(SCc3ccccc3)o2)cc1`?
aSyn yeast inh: 4%; FUS yeast rescue: inactive; TDP43 rescue: inconclusive; Abeta rescue: inactive

How did COc1ccc(OCc2cc(-c3ccc(Cl)cc3)no2)cc1 do in these assays?
aSyn yeast inh: 0%; FUS yeast rescue: inactive; TDP43 rescue: 0%; Abeta rescue: inactive

How did CN(Cc1ccccc1)c1c([N+](=O)[O-])c(=O)n(C)c2ccccc12 do in these assays?
aSyn yeast inh: inconclusive; FUS yeast rescue: inconclusive; TDP43 rescue: 16µM*; Abeta rescue: inactive

How did COC(=O)c1cccc(CN2C(=O)SC(Nc3ccc(Br)cc3)C2=O)c1 (stereo unspecified) do in these assays?
FUS yeast rescue: inconclusive; TDP43 rescue: 16µM*; Abeta rescue: inactive

What do the screens show for `CN(C1=C(NC(=O)c2ccc(Cl)cc2)C(=O)c2ccccc2C1=O)c1ccccc1`?
aSyn yeast inh: -5%; TDP43 rescue: 35µM*; Abeta rescue: inactive

What do the screens show for `CCOc1ccc(C2C(C(=O)c3ccc(C)o3)=C(O)C(=O)N2Cc2cccnc2)cc1` (stereo unspecified)?
aSyn yeast inh: -7%; FUS yeast rescue: inconclusive; TDP43 rescue: -24%; Abeta rescue: inactive

What do the screens show for `CCOC(=S)SCC(=O)Nc1nc(C)c(C)s1`?
aSyn yeast inh: -1%; FUS yeast rescue: inactive; TDP43 rescue: 22µM*; Abeta rescue: inconclusive

How did O=C1C2C3C=CC(C3=C(c3ccccc3)c3ccccc3)C2C(=O)N1CCO (stereo unspecified) do in these assays?
aSyn yeast inh: 15%; FUS yeast rescue: inactive; TDP43 rescue: 20µM*; Abeta rescue: inactive

Compound activity: PubChem, National Center for Advancing Translational Sciences (NCATS)
